This passage reports Potency and outcome results from PubChem BioAssay (NCATS).

Experiment [1] can be described thus: Natriuretic polypeptide receptor (hNpr1) antagonism - Pilot counterscreen GloSensor control cell line (AID 1347045). Note: series mostly up to about 38 µM. The gist of the method: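 Cells were first seeded and incubated overnight at 37C, then loaded with 2% GloSensor substrate for 2 h. Compounds were added for 30 min at room temperature, followed by a baseline read, 50 uM SNP and a final read after 20 min.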
A general note: Counterscreens check selectivity or assay interference.

Experiment [2] concerns the target Atrial natriuretic peptide receptor 1 (Homo sapiens) (UniProt P16066). The experiment in a line: Natriuretic polypeptide receptor (hNpr1) antagonism - Pilot screen (AID 1347049).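 Note: HEK293 cells with hNpr1 and GloSensor cGMP luciferase stimulated by 0.1 nM hNppA; agonist-evoked cGMP luminescence read 20 min after hNppA addition; series mostly up to about 58 µM.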 The gist of the method:
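Receptor antagonism read as cGMP-dependent luminescence in hNpr1/pGS-40F HEK293 cells: pre-read after 30 min compound exposure, post-read 20 min after hNppA agonist at 0.1 nM final, all at room temperature, protected from light; A-71915 titration as control.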

Experiment [3] has as its target Atrial natriuretic peptide receptor 2 (Homo sapiens) (UniProt P20594). The experiment in a line: Natriuretic polypeptide receptor (hNpr2) antagonism - Pilot subtype selectivity assay (AID 1347050). In outline:
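Antagonist mode: compounds (LOPAC1280, seven 1:5 dilutions) added 30 min before 1 nM hNppC stimulation of hNpr2-HEK293 cGMP-sensor cells; luminescence read before and 20 min after agonist at ambient temperature.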

The nature of experiment [4]: NS1 protein of Zika virus - qHTS assay to identify small molecule inhibitors in human HEK 293 cells (AID 1347053; active = well fitted curve in the direction sought with a large enough effect; an effect the other way counts as inactive or inconclusive; note: series mostly up to about 46 µM; nearly all actives have a fitted effect of over 55% in size). In outline: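 Read-out is a two-antibody TR-FRET for ZIKV NS1, normalized between uninfected cells and infected cells. Compound added 1 h before MR766 infection at MOI 0.5; human HEK 293 cells incubated 24 h, 37 C.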
For orientation: Quantitative high-throughput screening tests each substance at several concentrations.

The target in experiment [5] is T1, Tyrosine-protein phosphatase non-receptor type substrate 1 (Homo sapiens) + Leukocyte surface antigen CD47 (Homo sapiens) (UniProt P78324+Q08722). The experiment in a line: CD47-SIRPalpha protein protein interaction - LANCE assay qHTS validation (AID 1347057; active = well fitted curve in the direction sought with a large enough effect in the signal ratio, with a control signal flat, not every such curve was filed as active; the % refers to the signal ratio; note: series mostly up to about 38 µM). The gist of the method: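 Inhibition of soluble CD47/SIRPalpha ectodomain association by titrated compounds, measured as 665/615 nm time-resolved FRET ratio after sequential 30 min room-temperature incubations.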
T1 sequence (P78324 whole entry, looked up, the tested form may be a part): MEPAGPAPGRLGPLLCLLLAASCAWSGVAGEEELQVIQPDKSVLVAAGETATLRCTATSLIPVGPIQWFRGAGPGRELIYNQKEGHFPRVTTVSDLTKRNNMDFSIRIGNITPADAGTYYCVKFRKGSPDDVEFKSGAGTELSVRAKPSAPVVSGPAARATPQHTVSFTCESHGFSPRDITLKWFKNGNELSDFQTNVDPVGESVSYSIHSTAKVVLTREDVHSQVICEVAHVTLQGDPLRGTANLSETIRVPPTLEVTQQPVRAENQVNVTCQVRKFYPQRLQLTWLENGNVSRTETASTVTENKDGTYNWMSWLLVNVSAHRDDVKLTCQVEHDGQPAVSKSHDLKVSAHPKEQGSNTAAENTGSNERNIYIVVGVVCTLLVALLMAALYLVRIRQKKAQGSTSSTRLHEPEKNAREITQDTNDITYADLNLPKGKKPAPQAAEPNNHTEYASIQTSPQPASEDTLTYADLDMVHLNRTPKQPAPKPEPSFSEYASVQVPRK
T1 sequence (Q08722 whole entry, looked up, the tested form may be a part): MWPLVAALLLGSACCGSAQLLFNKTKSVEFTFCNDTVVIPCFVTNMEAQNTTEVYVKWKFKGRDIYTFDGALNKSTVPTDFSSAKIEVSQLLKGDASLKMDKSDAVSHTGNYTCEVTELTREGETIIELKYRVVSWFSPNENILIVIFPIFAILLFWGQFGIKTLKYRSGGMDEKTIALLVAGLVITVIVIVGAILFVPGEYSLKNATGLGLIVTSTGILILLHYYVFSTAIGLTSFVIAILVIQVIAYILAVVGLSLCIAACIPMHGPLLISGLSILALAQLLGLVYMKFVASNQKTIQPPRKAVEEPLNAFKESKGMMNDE
On the technique in general: In TR-FRET formats the signal depends on donor and acceptor labels being close together.

The target in experiment [6] is T1, Tyrosine-protein phosphatase non-receptor type substrate 1 (Homo sapiens) + Leukocyte surface antigen CD47 (Homo sapiens). The experiment in a line: CD47-SIRPalpha protein protein interaction - Alpha assay qHTS validation (AID 1347059; active = well fitted curve in the direction sought with a large enough effect; an effect the other way counts as inactive or inconclusive;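 note: bead proximity luminescence from CD47 binding SIRPalpha after compound preincubation with SIRPalpha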; note: potency is the fitted concentration of half-maximal effect). The gist of the method: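 AlphaScreen signal between CD47-His (12.5 nM) and biotin-SIRPalpha (25 nM) soluble extracellular domains, bead-captured via Ni-NTA and streptavidin. Compounds, in 7-point titrations, met SIRPalpha 30 min before CD47; PBS pH 7.4 with 0.05% IGEPAL.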

Experiment [7] deals with Parathyroid hormone/parathyroid hormone-related peptide receptor (Homo sapiens) (UniProt Q03431). The experiment in a line: qHTS for PTHR1 Agonists: Optimization Screen against the NCGC LOPAC library (AID 1347079; active = well fitted curve in the direction sought with a large enough effect; an effect the other way counts as inactive or inconclusive;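 note: GloSensor cAMP luminescence in HEK-293 GP2 cells expressing human PTHR1 with IBMX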). The gist of the method: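 HEK-293 GP2 cells, PTHR1 + GloSensor cAMP; 3000 cells/well, o/n. Luciferin + IBMX 0.5mM each (stock), 1 hr 37C. Cpd titration, 1 hr 37C. Lum after 15 min RT. Ctrl M-PTH(1-15) top 10uM.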
Parathyroid hormone/parathyroid hormone-related peptide receptor (Homo sapiens), sequence (Q03431 whole entry, looked up): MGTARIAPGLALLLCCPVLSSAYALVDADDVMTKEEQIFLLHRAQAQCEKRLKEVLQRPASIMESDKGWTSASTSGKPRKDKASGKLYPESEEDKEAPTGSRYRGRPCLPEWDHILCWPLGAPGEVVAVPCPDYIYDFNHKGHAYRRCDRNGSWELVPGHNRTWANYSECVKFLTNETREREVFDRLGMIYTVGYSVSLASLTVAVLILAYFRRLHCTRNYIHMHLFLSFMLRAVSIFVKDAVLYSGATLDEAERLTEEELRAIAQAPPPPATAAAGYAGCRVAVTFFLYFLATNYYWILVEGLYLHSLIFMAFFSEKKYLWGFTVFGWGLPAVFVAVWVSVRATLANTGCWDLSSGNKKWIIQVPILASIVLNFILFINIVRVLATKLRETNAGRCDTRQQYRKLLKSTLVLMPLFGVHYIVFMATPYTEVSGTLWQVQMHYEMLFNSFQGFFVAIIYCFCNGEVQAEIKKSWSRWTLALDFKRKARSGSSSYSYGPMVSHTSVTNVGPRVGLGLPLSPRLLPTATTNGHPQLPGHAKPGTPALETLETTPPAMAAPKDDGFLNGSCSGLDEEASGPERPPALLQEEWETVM

Experiment [8] can be described thus: qHTS for Inhibitors of the Functional Ribonucleoprotein Complex (vRNP) of Lassa (LASV) Arenavirus: LASV Primary Screen - GLuc reporter signal (AID 1347082; calls by dose curve; tested in HEK293 reporter line; note: series mostly up to about 57 µM; nearly all actives have a fitted effect of over 60% in size).
The nature of experiment [9]: qHTS for Inhibitors of the Functional Ribonucleoprotein Complex (vRNP) of Lassa (LASV) Arenavirus: Viability assay - alamar blue signal for LASV Primary Screen (AID 1347083; calls by dose curve; tested in HEK293 reporter line; note: series mostly up to about 57 µM; nearly all actives have a fitted effect of over 80% in size).
Experiment [10] deals with T1, Tyrosine-protein phosphatase non-receptor type substrate 1 (Homo sapiens) + Leukocyte surface antigen CD47 (Homo sapiens). The experiment in a line: CD47-SIRPalpha protein protein interaction - HTRF assay qHTS validation (AID 1347058; active = well fitted curve in the direction sought with a large enough effect in the signal ratio, not every such curve was filed as active; the % refers to the signal ratio; note: series mostly up to about 38 µM). The gist of the method:
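Soluble extracellular domains (6His-CD47, Avi-tag-biotinylated SIRPalpha) in PBS pH 7.4 with 0.05% IGEPAL CA-630. Compounds were preincubated 30 min at RT with CD47 and anti-His-Eu, then SIRPalpha and SAV-XL665 were added. TR-FRET 665/615 ratio.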

Results filed as inconclusive are left out. The source made the active and inactive calls. Unless noted, calls come from the whole dose curve.

Atrial natriuretic peptide receptor 2 (Homo sapiens), sequence (P20594 whole entry, looked up): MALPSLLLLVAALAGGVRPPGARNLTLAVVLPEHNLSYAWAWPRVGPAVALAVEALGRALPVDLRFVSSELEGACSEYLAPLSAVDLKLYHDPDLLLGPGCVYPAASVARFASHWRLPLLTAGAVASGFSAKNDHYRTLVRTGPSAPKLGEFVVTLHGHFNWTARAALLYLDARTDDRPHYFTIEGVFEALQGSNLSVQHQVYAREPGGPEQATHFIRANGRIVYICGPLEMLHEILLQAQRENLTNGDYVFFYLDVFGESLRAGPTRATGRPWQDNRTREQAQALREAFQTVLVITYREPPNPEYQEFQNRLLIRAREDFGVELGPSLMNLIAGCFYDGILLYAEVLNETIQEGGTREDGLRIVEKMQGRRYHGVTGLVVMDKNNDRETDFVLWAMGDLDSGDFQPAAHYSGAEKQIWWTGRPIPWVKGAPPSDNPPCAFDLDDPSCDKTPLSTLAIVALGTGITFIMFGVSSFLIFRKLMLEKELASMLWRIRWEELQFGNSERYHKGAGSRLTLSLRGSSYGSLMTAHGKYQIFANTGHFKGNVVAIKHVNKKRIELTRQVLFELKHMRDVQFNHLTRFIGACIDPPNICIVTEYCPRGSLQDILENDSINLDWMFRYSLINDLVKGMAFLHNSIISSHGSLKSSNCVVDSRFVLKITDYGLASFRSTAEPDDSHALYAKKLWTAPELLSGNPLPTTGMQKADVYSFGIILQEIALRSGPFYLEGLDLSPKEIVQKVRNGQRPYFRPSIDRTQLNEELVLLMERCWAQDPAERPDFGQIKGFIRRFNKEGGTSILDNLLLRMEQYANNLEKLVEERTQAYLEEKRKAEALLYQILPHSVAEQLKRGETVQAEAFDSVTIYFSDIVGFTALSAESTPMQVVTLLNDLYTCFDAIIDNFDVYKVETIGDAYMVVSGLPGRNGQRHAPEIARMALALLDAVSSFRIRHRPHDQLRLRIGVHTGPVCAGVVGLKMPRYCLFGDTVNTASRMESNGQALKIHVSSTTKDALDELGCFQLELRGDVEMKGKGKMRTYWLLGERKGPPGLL
Atrial natriuretic peptide receptor 1 (Homo sapiens), sequence (P16066 whole entry, looked up): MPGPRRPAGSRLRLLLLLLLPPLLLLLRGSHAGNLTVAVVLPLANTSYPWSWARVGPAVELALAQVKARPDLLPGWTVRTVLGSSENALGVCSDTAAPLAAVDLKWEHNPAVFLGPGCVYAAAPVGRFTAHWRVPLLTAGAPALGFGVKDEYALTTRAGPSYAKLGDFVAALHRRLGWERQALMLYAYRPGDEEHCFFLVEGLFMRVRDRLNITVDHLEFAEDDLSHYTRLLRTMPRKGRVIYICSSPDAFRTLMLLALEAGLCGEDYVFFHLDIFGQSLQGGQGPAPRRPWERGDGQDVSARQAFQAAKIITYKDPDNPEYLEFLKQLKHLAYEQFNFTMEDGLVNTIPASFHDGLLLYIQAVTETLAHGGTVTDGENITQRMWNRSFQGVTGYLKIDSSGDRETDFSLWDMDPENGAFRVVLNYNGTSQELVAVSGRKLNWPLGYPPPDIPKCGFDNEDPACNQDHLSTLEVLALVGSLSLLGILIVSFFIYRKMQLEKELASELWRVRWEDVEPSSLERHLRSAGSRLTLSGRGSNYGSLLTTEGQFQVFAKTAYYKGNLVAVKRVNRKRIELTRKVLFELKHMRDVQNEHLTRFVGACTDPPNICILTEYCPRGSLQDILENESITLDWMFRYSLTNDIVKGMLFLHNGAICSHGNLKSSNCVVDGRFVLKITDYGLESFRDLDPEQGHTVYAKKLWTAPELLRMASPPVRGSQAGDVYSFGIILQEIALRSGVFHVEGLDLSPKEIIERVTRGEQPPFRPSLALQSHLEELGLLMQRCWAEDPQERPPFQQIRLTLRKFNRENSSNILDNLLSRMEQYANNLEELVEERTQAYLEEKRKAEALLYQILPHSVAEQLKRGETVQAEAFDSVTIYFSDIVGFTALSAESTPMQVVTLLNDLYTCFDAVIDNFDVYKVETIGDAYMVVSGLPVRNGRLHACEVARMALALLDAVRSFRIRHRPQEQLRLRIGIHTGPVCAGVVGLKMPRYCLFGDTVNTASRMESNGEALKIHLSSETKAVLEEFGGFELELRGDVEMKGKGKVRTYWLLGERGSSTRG

On to `NC(N)=NOCCC(N)C(=O)O` (stereo not given), for which the Potency entry in [1], in experiment [2], in experiment [3], in experiment [4], in experiment [6] and in [8] was “inactive” throughout. Further, the Potency result in experiment [9] was “inactive”. Besides, the result in [5] and in [7] was inactive.

Regarding `C=CCN1CC[C@]23CCCCC2[C@H]1Cc1ccc(O)cc13` (stereo not given in full), the Potency entry in experiment [1], in [2], in [3], in experiment [4], in experiment [6] and in experiment [8] was “inactive” throughout. In addition, the Potency entry in [9] is “inactive”. Further, in experiment [7], the molecule was classed as inactive.

As to `CN1C2CCC1CC(OC(=O)c1cc(Cl)cc(Cl)c1)C2` (stereo not given), the Potency entry in [1], in experiment [2], in experiment [3], in [4], in experiment [6] and in experiment [8] was “inactive” in each case. For the same molecule, the Potency entry in experiment [9] is “inactive”.

Regarding `CCCCc1ccc(C(=O)O)nc1`, the Potency entry in experiment [1], in experiment [2], in experiment [3], in experiment [4], in experiment [8] and in [9] was “inactive” throughout. For the same molecule, the Potency in [6] was 16.5 µM (active).

On to `CC1=NN=C(c2ccc(N)cc2)c2cc3c(cc2C1)OCO3`, for which the Potency result in experiment [1], in experiment [2], in [3], in [4], in experiment [6] and in experiment [8] was “inactive” each time. For the same molecule, the Potency result in [9] was “inactive”. For the same molecule, the molecule was classed as inactive in experiment [7].

As to `Cn1cnc(CCN)c1`, the Potency entry in experiment [1], in experiment [2], in [3], in [4], in experiment [6] and in experiment [8] was “inactive” in each case. Further, the Potency result in experiment [9] is “inactive”. Moreover, the outcome in experiment [5] and in [7] was inactive.

For `Clc1cnc(Oc2ccc(Oc3ncc(Cl)cc3Cl)cc2)c(Cl)c1`, the Potency result in experiment [1], in experiment [2], in experiment [3], in experiment [4], in experiment [6] and in [8] was “inactive” in each case. In addition, in experiment [9], the Potency entry was “inactive”.

On to `C[C@]12N[C@H](Cc3ccccc31)c1ccccc12`, for which the Potency entry in experiment [1], in experiment [2], in experiment [3], in experiment [4], in experiment [8] and in [9] was “inactive” in each case. Besides, the result in experiment [10] was inactive.

Regarding `COC(=O)[C@@H](N)CCCN=C(N)N[N+](=O)[O-]`, the Potency result in experiment [1], in experiment [2], in experiment [3], in experiment [4] and in experiment [6] was “inactive” in each case. The result in [10] was inactive.

On to `C#CCOC(=O)C1=CCCN(C)C1`, for which the Potency entry in [1], in [2], in experiment [3], in experiment [4], in experiment [6] and in experiment [8] was “inactive” each time. Also, the Potency entry in [9] was “inactive”. Further, the result in experiment [5] and in experiment [10] was inactive.

Take `Oc1ccc2c3c1O[C@H]1c4[nH]c5c(c4C[C@@]4(O)[C@@H](C2)N(CC2CC2)CC[C@]314)C[C@@]1(O)[C@H]2Cc3ccc(O)c4c3[C@@]1(CCN2CC1CC1)[C@H]5O4`: the Potency result in experiment [1], in experiment [2], in experiment [3], in [4], in experiment [6] and in [8] was “inactive” throughout. In addition, in experiment [9], the Potency result is “inactive”. Moreover, the call in experiment [7] was inactive.

In the case of `C[C@]12CCC3C(CC[C@H]4C[C@H](O)CC[C@]34C)C1CC[C@@H]2C(=O)CO` (stereo not given in full), the Potency entry in experiment [1], in experiment [2], in [3], in [4], in experiment [6] and in [8] was “inactive” throughout. Further, the Potency entry in experiment [9] is “inactive”.

As for `COc1cc(C(O)CN)ccc1O` (stereo not given), the Potency result in experiment [1], in [2], in experiment [3], in experiment [4], in experiment [6] and in experiment [8] was “inactive” each time. In addition, in [9], the Potency entry was “inactive”.

Take `O=C(Cc1ccc(Cl)c(Cl)c1)N1CCCCC1CN1CCCC1` (stereo not given): the Potency result in [1], in experiment [2], in experiment [3], in experiment [4], in experiment [6] and in experiment [8] was “inactive” in each case. Besides, the Potency result in experiment [9] is “inactive”. Besides, in experiment [10], the outcome was inactive.

On to `CCCN1CCO[C@@H]2c3cc(O)ccc3OC[C@H]21`, for which the Potency result in experiment [1], in experiment [2], in experiment [3], in [4], in experiment [6] and in experiment [8] was “inactive” throughout. In [9], the Potency result was “inactive”. The result in [10] was inactive.

For `CC(=O)NCCc1c[nH]c2ccccc12`, the Potency result in [1], in [2], in [3], in [4], in [6] and in [8] was “inactive” throughout. The Potency entry in experiment [9] was “inactive”. Moreover, the result in experiment [5] and in [10] was inactive.

For `CCCN(CCC)[C@@H]1CCc2ccc(O)cc2C1`, the Potency result in [1], in [2], in experiment [3], in experiment [4], in experiment [6] and in experiment [8] was “inactive” throughout. Moreover, in experiment [9], the Potency entry was “inactive”.

With `O=C(N[C@H]1CN2CCC1CC2)c1ccc(Cl)cc1`, the Potency result in [1], in experiment [2], in experiment [3], in experiment [4], in experiment [6] and in [8] was “inactive” throughout.

Take `NCc1cc(=O)[nH]o1`: the Potency result in experiment [1], in experiment [2], in experiment [3], in experiment [4], in [6] and in [8] was “inactive” throughout. Besides, the Potency entry in experiment [9] was “inactive”. For the same molecule, the result in [5] and in [7] was inactive.

For `O=C(O)[C@@H]1CCN1`, the Potency entry in experiment [1], in experiment [2], in [3], in [4], in experiment [6] and in experiment [8] was “inactive” in each case. Further, the Potency entry in experiment [9] is “inactive”. The outcome in [5] was inactive.

In the case of `C[C@@H]1O[C@H](C[N+](C)(C)C)C[C@H]1O`, the Potency entry in experiment [1], in experiment [2], in experiment [3], in [4], in experiment [6] and in experiment [8] was “inactive” in each case. For the same molecule, the Potency entry in experiment [9] is “inactive”. The molecule was classed as inactive in experiment [7].

As to `CC(C)Oc1cccnc1N(C)C1CCN(Cc2ccccc2)CC1`, the Potency result in experiment [1], in [2], in experiment [3], in experiment [4], in experiment [6] and in [8] was “inactive” in each case. The Potency entry in experiment [9] was “inactive”. In experiment [7], the call was inactive.

On to `NCCc1c[nH]c2ccccc12`, for which the Potency result in [1], in [2], in experiment [3], in experiment [4], in [6] and in experiment [8] was “inactive” in each case. In experiment [9], the Potency entry was “inactive”. Besides, the molecule was called inactive in experiment [7].

Regarding `NC(=NCCC[C@H](N)C(=O)O)N[N+](=O)[O-]`, the Potency result in experiment [1], in experiment [2], in experiment [3], in experiment [4], in [6] and in experiment [8] was “inactive” in each case. Besides, in [9], the Potency result is “inactive”.
